Assay results from PubChem BioAssay AID1159580 (chemical genetic matrix, 2015).
Hit rate of the full screen: of about 5,500 compounds, about 2,000 (36%) were called active. Not shown: some 18% with an inconclusive outcome. Cut-off read from the data, not from the text of the source: active = normalized growth mostly below about 0.91 (no sharp cut-off); inconclusive = no clear call, values can overlap the other calls; inactive = mostly above about 0.92. Some of the results follow.

Test: chemical genetic growth profiling, strain panel (AID 1159580);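 note: tested at 20 µM; growth read once vehicle control cultures reached saturation at 30 °C; 1 = growth at the plate median or of vehicle wells; lower values mean less growth of the strain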
Settings: growth OD

Measured: normalized growth

CC(C)CCCC(C)[C@H]1CCC2C3CC=C4C[C@@H](O)CC[C@]4(C)C3CC[C@@]21C (some centres undefined)
inactive: S. cerevisiae deletion strains, locus YJR075W, strain HOC1, hits give low values 1.02 | S. cerevisiae deletion strains, locus YKL009W, strain mrt4, hits give low values 0.99 | S. cerevisiae deletion strains, locus YKL068W, hits give low values 1 | S. cerevisiae deletion strains, locus YKL085W, strain MDH1 (second series), hits give low values 0.999 | S. cerevisiae deletion strains, locus YKL085W, strain MDH1, hits give low values 0.999 | S. cerevisiae deletion strains, locus YKL160W, strain elf1, hits give low values 1.01 | S. cerevisiae deletion strains, locus YKL190W, strain CNB1, hits give low values 1.01 | S. cerevisiae deletion strains, locus YKR001C, strain vps1, hits give low values 0.985 | S. cerevisiae deletion strains, locus YKR026C, strain gcn3, hits give low values 0.988 | S. cerevisiae deletion strains, locus YKR091W, strain srl3, hits give low values 0.981 | S. cerevisiae deletion strains, locus YLL001W, strain dnm1, hits give low values 1 | S. cerevisiae deletion strains, locus YLL026W, hits give low values 0.993 | S. cerevisiae deletion strains, locus YLL041C, strain sdh2, hits give low values 0.968 | S. cerevisiae deletion strains, locus YLR027C, strain aat2, hits give low values 0.981 | S. cerevisiae deletion strains, locus YLR039C, strain RIC1, hits give low values 1.02 | S. cerevisiae deletion strains, locus YLR058C, strain SHM2, hits give low values 1.01 | S. cerevisiae deletion strains, locus YLR102C, strain apc9, hits give low values 0.995 | S. cerevisiae deletion strains, locus YLR113W, strain HOG1, hits give low values 1.04 | S. cerevisiae deletion strains, locus YLR221C, strain rsa3, hits give low values 1.08 | S. cerevisiae deletion strains, locus YLR258W, strain gsy2, hits give low values 1 | S. cerevisiae deletion strains, locus YLR262C, strain YPT6 (second series), hits give low values 0.987 | S. cerevisiae deletion strains, locus YLR262C, strain YPT6, hits give low values 1.02 | S. cerevisiae deletion strains, locus YLR268W, strain sec22, hits give low values 0.963 | S. cerevisiae deletion strains, locus YLR320W, strain mms22, hits give low values 1.01 | S. cerevisiae deletion strains, locus YLR330W, strain CHS5, hits give low values 1.02 | S. cerevisiae deletion strains, locus YLR342W, strain FKS1 (second series), hits give low values 1.02 | S. cerevisiae deletion strains, locus YLR342W, strain FKS1, hits give low values 0.968 | S. cerevisiae deletion strains, locus YLR357W, strain rsc2, hits give low values 0.983 | S. cerevisiae deletion strains, locus YLR370C, strain arc18, hits give low values 0.974 | S. cerevisiae deletion strains, locus YLR371W, strain rom2, hits give low values 0.988 | S. cerevisiae deletion strains, locus YLR384C, strain iki3, hits give low values 0.97 | S. cerevisiae deletion strains, locus YLR418C, strain cdc73, hits give low values 1 | S. cerevisiae deletion strains, locus YML016C, strain PPZ1, hits give low values 1.01 | S. cerevisiae deletion strains, locus YML032C, strain rad52, hits give low values 1 | S. cerevisiae deletion strains, locus YML120C, strain ndi1, hits give low values 0.975 | S. cerevisiae deletion strains, locus YML124C, strain tub3, hits give low values 0.999 | S. cerevisiae deletion strains, locus YMR058W, strain fet3, hits give low values 0.972 | S. cerevisiae deletion strains, locus YMR078C, strain ctf18, hits give low values 0.999 | S. cerevisiae deletion strains, locus YMR125W, strain sto1, hits give low values 0.94 | S. cerevisiae deletion strains, locus YMR129W, hits give low values 0.975 | S. cerevisiae deletion strains, locus YMR205C, strain PFK2, hits give low values 1 | S. cerevisiae deletion strains, locus YMR223W, strain ubp8, hits give low values 1.02 | S. cerevisiae deletion strains, locus YMR231W, strain pep5, hits give low values 0.967 | S. cerevisiae deletion strains, locus YMR263W, strain SAP30, hits give low values 1.02 | S. cerevisiae deletion strains, locus YMR307W, strain GAS1, hits give low values 1.04 | S. cerevisiae deletion strains, locus YNL067W, strain RPL9B, hits give low values 1 | S. cerevisiae deletion strains, locus YNL071W, strain lat1, hits give low values 0.966 | S. cerevisiae deletion strains, locus YNL183C, strain NPR1, hits give low values 0.962 | S. cerevisiae deletion strains, locus YNL209W, strain ssb2, hits give low values 0.98 | S. cerevisiae deletion strains, locus YNL233W, strain BNI4, hits give low values 1.02 | S. cerevisiae deletion strains, locus YNL248C, strain rpa49, hits give low values 0.963 | S. cerevisiae deletion strains, locus YNL250W, strain rad50, hits give low values 1.02 | S. cerevisiae deletion strains, locus YNL271C, strain bni1, hits give low values 0.994 | S. cerevisiae deletion strains, locus YNL298W, strain CLA4, hits give low values 0.995 | S. cerevisiae deletion strains, locus YNL307C, strain MCK1, hits give low values 0.987 | S. cerevisiae deletion strains, locus YNL322C, strain KRE1 (second series), hits give low values 0.964 | S. cerevisiae deletion strains, locus YNL322C, strain KRE1, hits give low values 1.01 | S. cerevisiae deletion strains, locus YNR049C, strain mso1, hits give low values 0.981 | S. cerevisiae deletion strains, locus YNR052C, strain pop2, hits give low values 0.99 | S. cerevisiae deletion strains, locus YOL012C, strain htz1 0.694 | S. cerevisiae deletion strains, locus YOL147C, strain pex11, hits give low values 0.99 | S. cerevisiae deletion strains, locus YOR001W, strain rrp6, hits give low values 0.99 | S. cerevisiae deletion strains, locus YOR061W, strain CKA2, hits give low values 1.01 | S. cerevisiae deletion strains, locus YOR069W, strain VPS5, hits give low values 1.01 | S. cerevisiae deletion strains, locus YOR070C, strain gyp1, hits give low values 1.07 | S. cerevisiae deletion strains, locus YOR080W, strain dia2, hits give low values 0.991 | S. cerevisiae deletion strains, locus YOR083W, strain WHI5, hits give low values 1.03 | S. cerevisiae deletion strains, locus YOR106W, strain vam3, hits give low values 0.988 | S. cerevisiae deletion strains, locus YOR136W, strain idh2, hits give low values 0.99 | S. cerevisiae deletion strains, locus YOR144C, strain elg1, hits give low values 0.986 | S. cerevisiae deletion strains, locus YOR184W, strain ser1, hits give low values 0.984 | S. cerevisiae deletion strains, locus YOR231W, strain MKK1, hits give low values 1.03 | S. cerevisiae deletion strains, locus YOR265W, strain rbl2, hits give low values 0.989 | S. cerevisiae deletion strains, locus YOR270C, strain vph1, hits give low values 0.901 | S. cerevisiae deletion strains, locus YOR290C, strain snf2, hits give low values 0.987 | S. cerevisiae deletion strains, locus YOR316C, strain cot1, hits give low values 0.987 | S. cerevisiae deletion strains, locus YPL051W, strain arl3, hits give low values 1.03 | S. cerevisiae deletion strains, locus YPL055C, strain LGE1, hits give low values 1.03 | S. cerevisiae deletion strains, locus YPL078C, strain atp4, hits give low values 0.98 | S. cerevisiae deletion strains, locus YPL106C, strain sse1, hits give low values 0.999 | S. cerevisiae deletion strains, locus YPL240C, strain hsp82, hits give low values 0.985 | S. cerevisiae deletion strains, locus YPL241C, strain CIN2, hits give low values 1.01 | S. cerevisiae deletion strains, locus YPL256C, strain CLN2, hits give low values 1.01 | S. cerevisiae deletion strains, locus YPR119W, strain clb2, hits give low values 0.992 | S. cerevisiae deletion strains, locus YPR141C, strain kar3, hits give low values 0.995 | S. cerevisiae deletion strains, locus YPR163C, strain tif3, hits give low values 0.988 | S. cerevisiae deletion strains, locus YPR167C, strain met16, hits give low values 0.995 | S. cerevisiae deletion strains, strain wtn01, hits give low values 0.972 | S. cerevisiae strains, strain wild type, hits give low values 1
